Screening data as filed in PubChem BioAssay.
This is one part of a sample in which hits are shown more often than they occur.
Pf Dd2 inh: qHTS Primary assay for Inhibitors of Plasmodium falciparum Dd2 growth in vitro. AID 1347417, 2020. Potency, µM (doses to about 28.9 µM), for inactives: top-dose activity, negative = inhibition, actives largely listed as inhibitors. 120,000 tested, 4.3% active. P. falciparum Dd2 growth, SYBR Green, 72 h; active means well fitted inhibition curve with a large enough effect;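 further: plate controls were DMSO vehicle for no effect and reference drug for full effect; nearly all actives have a fitted effect of over 65% in size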
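Readout: SYBR Green fluorescence, 485 nm excitation, 535 nm emission, after ~16 h lysis at 37C. Before that, Dd2-infected red cells (2.5% hematocrit) grew 72 h with compound, 29 uM top final concentration.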
The depositor's hits bear a star; [ ] = another dose, or the depositor's remark. Potency means the concentration at half of the fitted maximal effect.

Screening O=C1CCN(S(=O)(=O)c2ccccc2)CCCN(C2CCOCC2)CCN1 returned Pf Dd2 inh -26.6%.
Screening CCC[C@H]1CN(C(=O)c2cc(C(F)(F)F)ccc2Cl)C[C@@H]1N returned Pf Dd2 inh inactive.
For CCOC(=O)C1=C(CN2CCN(C)CC2)NC(=O)NC1c1ccc(F)cc1 (stereo not given) the results were Pf Dd2 inh 48.7%.
CC(=O)N1CCC2(CC1)CN([S+](C)(=O)[O-])Cc1ccccc1O2 was read as Pf Dd2 inh inactive.
For Cc1nc(C2CCCCN2C(=O)c2ccco2)n[nH]1 (stereo not given) the results were Pf Dd2 inh -3.3%.
For COc1ccc(-c2ccc3ncc(Nc4ccc(C(N)=O)cc4)n3n2)cn1 the results were Pf Dd2 inh inactive.
Screening O=C1CO[C@H]2CCN(Cc3ccncc3)CC[C@@H]2N1Cc1ccccc1 returned Pf Dd2 inh inactive.
CN1[C@@H](CCC(=O)NCc2ccc(F)cc2)CNC(=O)[C@@H]2[C@H]1CCN2Cc1ccc(S(C)(=O)=O)cc1 was read as Pf Dd2 inh -15.5%.
Screening CCCCOc1ccc(C(=O)N2CCC[C@H]2c2nc(-c3ccccc3Cl)no2)cc1 returned Pf Dd2 inh -5.7%.
`COc1ccc(-c2cn3nc(N4CCCC(C(=O)Nc5cccc(Cl)c5C)C4)sc3n2)cc1` (stereo not given) gave Pf Dd2 inh -10.5%.
`CCOC(=O)N1CCc2c(sc3c2c(=O)n(-c2ccc(Cl)cc2)c(=O)n3CC(=O)Nc2ccccc2)C1` gave Pf Dd2 inh 8.91µM*.
CN1CC(=O)N(c2ccccc2F)Cc2c(NC3CCCC3)ncnc21 was read as Pf Dd2 inh 28.0%[44.1 µM].
Screening Cc1nn(-c2ccccc2)c(=O)n1CC(=O)NCC1OCCc2ccccc21 (stereo not given) returned Pf Dd2 inh 6.9%.
`Cn1nc(C(=O)N2CCCCCCNC(=O)[C@@H]3CCCC[C@@H]32)c2ccccc21` gave Pf Dd2 inh 2.24µM*.
COc1ccc(CC(=O)N2CCC(c3n[nH]c(=O)n3Cc3ccc(F)cc3)CC2)cc1 was read as Pf Dd2 inh inactive.
For CN1CCCC(CNc2ncc(C(C)(C)C(=O)O)c(N3CCOCC3)n2)C1 (stereo not given) the results were Pf Dd2 inh -8.7%.
For O=C1CCCCC(CNC(=O)c2nccc3ccccc23)N1 (stereo not given) the results were Pf Dd2 inh 32.9%.
Screening COc1ccc(C(=O)N2CCOCC3(CN(Cc4ccccc4)C3)C2)cc1 returned Pf Dd2 inh -11.5%[44.1 µM].
Screening COc1ccc(NC(=O)CN2C(=O)C(c3ccccc3)=NC23CCCCC3)cc1 returned Pf Dd2 inh inactive.
For COc1cccc(N2C(=O)NC(=NC3CCCC3)C23CCCN(CC2CCCCC2)C3)c1 (stereo not given) the results were Pf Dd2 inh 10µM*.
`CCC(=O)N1Cc2ccccc2CC2(CCCN(Cc3ccncc3)C2)C1` (stereo not given) gave Pf Dd2 inh -5.9%.
Screening CC(C)CN(CC1CN(C(=O)Nc2ccccc2)CCO1)C(=O)c1ccccc1F (stereo not given) returned Pf Dd2 inh inactive.
`COC(=O)Cc1c(C)c2ccc3c(c2oc1=O)CN(Cc1ccccc1OC)CO3` gave Pf Dd2 inh 12.6µM*.
`CN(C)c1nccnc1OC1CCN(C(=O)CC2CCCC2)C1` (stereo not given) gave Pf Dd2 inh -8.7%.
For COc1ccc(Nc2cnc3ccc(-c4ccccc4)nn23)cc1 the results were Pf Dd2 inh 5.62µM*.
For CCOC(=O)c1ccc(N2C(=O)c3[nH]nc(-c4ccc(C)cc4)c3C2c2ccc(O)c(OCC)c2)cc1 (stereo not given) the results were Pf Dd2 inh 7.08µM*.
CC1=C[C@@H](CNCc2ccccc2)[C@H](C(C)C)C[C@H]1Cc1nc2c(C)cccc2[nH]1 was read as Pf Dd2 inh 3.55µM*.
Screening Cc1ccc(CN2CC[C@H]3C(=O)NCCCCCCN(Cc4ccncc4)[C@@H]3C2)o1 returned Pf Dd2 inh -13.1%.
O=C(NCc1nnc2ccc(-c3ccccc3)nn12)c1cccc(C(F)(F)F)c1 was read as Pf Dd2 inh inactive.
CCN1C(=O)C2(CCN(S(=O)(=O)c3ccc4c(c3)CCCC4)CC2)c2ccccc21 was read as Pf Dd2 inh 1.7%.
Cc1ccc(/C=C(\C#N)C(=O)Nc2cccc(Cl)c2)o1 was read as Pf Dd2 inh -8.7%.
Screening CCC(=O)N1CCc2cc(Br)cc(S(=O)(=O)N3CCCC(C(=O)Nc4ccc(OC)cc4OC)C3)c21 (stereo not given) returned Pf Dd2 inh 19.1%.
For CCNC(=O)N1CCCC1c1noc(CCC(=O)NCC(C)C)n1 (stereo not given) the results were Pf Dd2 inh 6.2%.
Screening CCc1ccc(NC(=O)Cn2c(C)ccc(NS(=O)(=O)c3ccccc3)c2=O)cc1 returned Pf Dd2 inh -5.8%.
`Cc1cc(C)c(C(=O)N(CC2CCN(C3Cc4ccccc4C3)CC2)CC2CCCO2)o1` (stereo not given) gave Pf Dd2 inh inactive.
`COc1ccc2c(CNCc3ccco3)c(C(=O)O)n(Cc3ccccc3)c2c1` gave Pf Dd2 inh -8.3%.
Screening CCN(CC)Cc1nc(C2(O)CCN(Cc3ccc(C(F)(F)F)cc3)CC2)cs1 returned Pf Dd2 inh 11.2µM*.
CC(C)N(Cc1ccccc1)C(=O)c1cc2ccc3cccnc3c2[nH]1 was read as Pf Dd2 inh 12.6µM*.
For COc1ccc(N2CCN(C(=O)CN3CCSc4ccccc43)CC2)cc1 the results were Pf Dd2 inh 7.0%.
`COCC(=O)Nc1nc2c(s1)C[C@@H]1[C@](C)(CO)[C@H](O)CC[C@@]1(C)[C@@H]2CC(=O)NC(C)C` gave Pf Dd2 inh inactive.
`NCC1CCCN(Cc2ccc(-c3nc(-c4cccnc4)cc(=O)[nH]3)cc2)C1` (stereo not given) gave Pf Dd2 inh -17.2%.
COCCN1C(=O)c2ccccc2C(C(=O)Nc2cccc(C)n2)C12CCCCC2 (stereo not given) was read as Pf Dd2 inh inactive.
Cc1c(CC(=O)NC(C)C)c2c(n1Cc1ccc(F)cc1)CCCC2=O was read as Pf Dd2 inh inactive.
`CCc1ccc(CN2CCC(CNC(=O)c3occc3C)CC2)nc1` gave Pf Dd2 inh -22.3%.
Screening COc1ccccc1Cn1cc(C(=O)c2ccccc2)c(=O)c2cc(OC)c(OC)cc21 returned Pf Dd2 inh 2.51µM*.
For O=C(NCCCN1CCCC1=O)C1CN(S(=O)(=O)c2ccccc2)CC12CCCCC2 (stereo not given) the results were Pf Dd2 inh 33.8%.
For CCOC(=O)c1cn(C2CN(S(=O)(=O)c3cccc(Cl)c3)C2)nn1 the results were Pf Dd2 inh -28.6%.
Screening Cc1noc(C)c1C(=O)NC1CCCc2c1[nH]c1ccc(F)cc21 (stereo not given) returned Pf Dd2 inh -10.9%.
For CCOC(=O)C1=C(C)N=C2SC=C(CC(=O)N3CCOCC3)N2C1c1ccccc1OC (stereo not given) the results were Pf Dd2 inh inactive.
`CCCNC(=O)CN1CN(c2ccccc2)C2(CCN(C(=O)Nc3ccc(CC)cc3)CC2)C1=O` gave Pf Dd2 inh -17.5%.
Screening CC1(C)[C@H]2CC[C@@H](CN[S+](=O)([O-])c3ccccc3)[C@@H]1C2 returned Pf Dd2 inh 11.2µM*.
`CC[C@H]1CN(C(=O)c2ccccc2)CC[C@H]1CC(=O)N1CCOCC1` gave Pf Dd2 inh -12.3%[44.1 µM].
For CCc1nc(C)ccc1OCC(=O)N1CCCn2nc(C(C)O)cc2C1 (stereo not given) the results were Pf Dd2 inh 0.5%.
For CC(=O)N1CCC2(CC1)CN(C(=O)N(C)C)Cc1ccccc1O2 the results were Pf Dd2 inh 6.4%.
